Compound activity: PubChem BioAssay, National Center for Advancing Translational Sciences (NCATS)
D2 ag-1 = agonists of human D2 dopamine receptor. P14416. 0.53% of 340,000 active. HEK293 T-REx D2 cells, calcium flux agonist mode. activation, % at 2 µM;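 active = activation over 3 SD above normal in the single-dose calcium agonist read, cut at about 30% in these data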; note: 0% is about no effect
Target sequence (P14416 whole entry, looked up): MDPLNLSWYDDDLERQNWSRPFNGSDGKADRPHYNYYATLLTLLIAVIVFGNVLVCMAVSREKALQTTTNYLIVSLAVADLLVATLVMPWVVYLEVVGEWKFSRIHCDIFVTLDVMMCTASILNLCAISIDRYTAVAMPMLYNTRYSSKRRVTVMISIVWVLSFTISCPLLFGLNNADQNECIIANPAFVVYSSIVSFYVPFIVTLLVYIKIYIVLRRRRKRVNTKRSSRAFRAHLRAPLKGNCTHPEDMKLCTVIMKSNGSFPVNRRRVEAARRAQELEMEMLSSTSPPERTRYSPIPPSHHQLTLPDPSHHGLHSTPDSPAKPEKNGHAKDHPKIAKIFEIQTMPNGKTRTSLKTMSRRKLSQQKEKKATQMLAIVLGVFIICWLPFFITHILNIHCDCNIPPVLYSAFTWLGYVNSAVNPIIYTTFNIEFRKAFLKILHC
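Tetracycline-induced HEK293 T-REx cells with force-coupled D2 receptor, plated overnight at 30 C, loaded with no-wash calcium dye. After a 10 s baseline, compound was pin-added and calcium flux read kinetically for 180 s; calcium rises flagged agonists.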
D2 antagonist = antagonists of human D2 dopamine receptor; HEK293 TREx D2 cells, calcium flux, dopamine EC80; inhibition, % at 10 µM; 2% of 340,000 active; AID 485344; in the data active = inhibition above about 30%; inactive = below that, where a call was filed; note: 0% is about no effect
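In this primary screen, negative modulation is detected by tracking calcium flux after an EC80 dopamine challenge in inducible HEK293 T-REx D2 cells preexposed to test compound for 180 s.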
D2 PAM-1 = human D2 receptor positive allosteric modulation; DiscoveRx D2 beta-arrestin cells, luminescence, 90 min; 100% = 57 uM dopamine signal; potentiation, % (test concentration not listed); 0.23% of 360,000 active; AID 624464; in the data active = potentiation above about 50%
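PathHunter beta-arrestin assay in DiscoveRx D2 cells. Compounds were added with an EC20 of dopamine (50 nM final) for 90 min at 37 deg C. Luminescence was read 1 h after detection reagent, with 57 uM dopamine as the EC100 control.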
D2 ag-2 = agonists of human D2 dopamine receptor (beta-arrestin); P14416; DiscoveRx PathHunter D2 beta-arrestin, luminescence, 90 min; 100% = 57 uM dopamine signal; activation, % (test concentration not listed); 0.084% of 360,000 active; AID 624465; in the data active = activation above about 40%
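Agonist mode: compounds alone added to overnight-plated D2 PathHunter cells for 90 min at 37 C, with 57 uM final dopamine (EC100) defining full response. Beta-arrestin recruitment detected by chemiluminescent reagent, read after 1 h at ambient temperature.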
D2 PAM-2 = positive allosteric modulators of human D2 dopamine receptor. P14416. HEK293 T-REx D2, calcium flux, EC20 dopamine potentiation. potentiation, % at 10 µM. 0.34% of 340,000 active. AID 485347;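 active = potentiation over 3 SD above the plate norm, cut at about 30% in these data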; note: 0% is about no effect
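Calcium flux readout, no-wash dye, 1 read/s. Inducible HEK293 Trex D2 line, overnight 30 C. Compound alone 180 s (agonist flags), then EC20 dopamine, another 180 s to score potentiation.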
Active calls of the source: *; · = no result given. An excerpt weighted towards active compounds, which were near 2.4% of everything screened.

SMILES	D2 ag-1	D2 antagonist	D2 PAM-1	D2 ag-2	D2 PAM-2
CN(C)C=NC(=O)c1cc(C(=O)c2ccccc2Cl)c[nH]1	0.4	46.3*	2.9	-0.6	-3.6
C/C(=N\NC(=O)c1ccc(C(=O)N/N=C(\C)c2ccco2)o1)c1ccco1	0.6	-27.7	-0.1	-1.3	7.9
CCO[C@H]1OC(C(=O)Nc2ccccc2)=C[C@@H](c2csc3ccccc23)[C@@H]1CCCO	0.3	-17.1	-0.9	-1.0	2.7
OC(CN1CCNCC1)Cn1ccc2ccccc21 (stereo not given)	1.2	-10.0	·	·	-6.6
CN(Cc1cccc(C(F)(F)F)c1)C(=O)C1CCC(=O)N(CC2CCCCC2)C1 (stereo not given)	-1.1	30.9*	-9.9	-2.2	-0.6
N=c1oc2c3c4c(cc2cc1C(=O)Nc1ccccc1)CCCN4CCC3	95.1*	70.8*	22.6	3.7	-15.5
COCCCNc1nc(N)c([N+](=O)[O-])c(NC2CCCCC2)n1	4.3	30.4*	-3.7	-0.4	20.2
O=C(NCc1ccccc1CN1CCCC1)c1ccc(Cl)c(S(=O)(=O)N2CCCC2)c1	-0.2	32.9*	-32.1	-1.9	-26.1
CCOC(=O)c1c(C)c(-c2ccccc2)n(CC(=O)Nc2cccc(C)c2C)c1C	0.1	·	·	·	-1.9
CC1(C)Cc2c(c(N3CCOCC3)nc3sc(C#N)c(N)c23)CS1	-0.3	38.1*	2.7	-3.5	13.8
Fc1ccc(Nc2nc3ccccc3c3nncn23)c(Cl)c1	0.1	·	·	·	-3.0
CN(C)CCCCOc1ccccc1-c1ccccc1	4.1	70.6*	-21.2	-1.1	-28.4
Cc1ccc(/C=C/C(=O)Oc2ccc(C#N)cc2)o1	0.1	48.4*	·	·	2.9
O=C(Nc1cccc(S(=O)(=O)NC2=NCCCCC2)c1)c1cc(-c2ccncc2)nc2ccccc12	1.8	-3.9	98.3*	-2.8	5.5
COc1ccc(N2CCN(S(=O)(=O)CCNC(=O)c3ccc(C(F)(F)F)cc3)CC2)cc1	1.6	·	·	·	-4.4
Cc1cc(=O)oc2cc(OCC(=O)NCc3ccco3)ccc12	-0.5	0.3	2.1	1.7	34.6*
CC(C)(C)NC(=O)c1cnn(-c2ccccc2)c1C1CCN(C(=O)OC(C)(C)C)CC1	0.3	·	·	·	-11.4
Cc1ccc(/C=C/C(=O)NCCCc2ccccc2)cc1	-1.4	-11.7	-20.5	-5.1	9.4
O=C(NC1CCN(S(=O)(=O)c2ccccc2C(F)(F)F)CC1)c1ccco1	-0.3	30.3*	1.8	-1.0	-8.3
Cc1ccc(Cl)cc1Nc1nn2c(=O)c3ccc(C(=O)NC4CCCCC4)cc3nc2s1	-0.7	·	·	·	5.0
CCn1nnnc1-c1ccc(OC)c(S(=O)(=O)NCc2ccccc2)c1	0.2	33.1*	4.1	-2.8	1.5
Cc1c(C(=O)NCc2ccccc2CN2CCCC2)oc2ccc(F)cc12	-0.3	58.4*	-3.2	-0.7	-25.7
FC(F)(F)c1ccccc1CN1CCN(C2CCCCCC2)CC1	-0.5	43.8*	-15.8	-1.5	-32.5
O=C(CCNS(=O)(=O)c1cccs1)NC1CCN(Cc2ccccc2)CC1	1.0	41.3*	-11.5	-0.2	-34.3
Cc1c(C(=O)OCC2CCCCC2)[nH]c2c1C(=O)CC(c1ccccc1Cl)C2 (stereo not given)	1.4	·	·	·	1.0
SMILES	D2 ag-1	D2 antagonist	D2 PAM-1	D2 ag-2	D2 PAM-2
CCn1nnnc1-c1ccc(OC)c(S(=O)(=O)Nc2ccc(C)c(C)c2)c1	-0.1	-17.9	-19.4	2.1	-1.9
O=C(Cc1cccs1)Nc1ccc(S(=O)(=O)N2CCCCC2)cc1	-0.8	-13.9	23.7	-1.5	16.2
O=C(Cn1ncc2c3ccccc3n(Cc3ccc(Cl)cc3)c2c1=O)NCc1cccs1	0.0	·	·	·	-3.5
Cc1ccc(C(C(=O)NC2CCCC2)N(C(=O)Cc2cccs2)c2ccc3c(c2)OCCO3)cc1 (stereo not given)	1.7	48.1*	-6.6	-5.3	-8.0
CC(C)(C)c1ccc(/C=N/NC(=O)c2ccccn2)cc1	1.1	3.2	-5.7	-3.7	-14.1
Cc1ccc(N2CC(C(=O)N3CCC(c4nc5ccccc5[nH]4)CC3)CC2=O)cc1C (stereo not given)	-0.3	33.6*	-7.0	0.7	-11.3
COc1ccc(CN2CCCC(N3CCN(c4cccc(Cl)c4)CC3)C2)cc1OC (stereo not given)	38.4*	25.9	-42.5	-1.7	-16.7
CCN(C1CCCCC1)S(=O)(=O)c1ccc(S(=O)(=O)NCc2ccncc2)cc1	·	·	-3.3	6.9	·
CCOC(=O)c1c(NC(C)=O)sc2c(O)c(Br)cc(Br)c12	-0.1	36.2*	13.3	2.4	7.4
O=C(Cc1ccccc1)c1c[nH]c(C(=O)O)c1	-0.4	7.7	-2.4	-5.4	-0.6
COC(=O)c1cc(C(=O)OC)cc(-n2c(C)cc(C(=O)CC#N)c2C)c1	-0.5	32.7*	-0.6	-1.6	13.5
COCC(=O)Nc1cccc(C(F)(F)F)c1	0.8	-7.7	-16.2	-5.8	32.7*
Cc1ccccc1N1CCN(S(=O)(=O)c2nnc(NC(=O)c3ccc(C(C)C)cc3)s2)CC1	-0.5	·	·	·	-7.6
CCc1nnc(NC(=O)c2ccc(COc3ccc(C)cc3)o2)s1	0.6	30.2*	-0.2	-3.0	0.0
Cc1cccc(NC(=O)C(NS(=O)(=O)c2ccc3c(c2)oc(=O)n3C)C(C)C)c1 (stereo not given)	-1.2	·	·	·	22.2
OCCSc1ncnc2c1oc1ccccc12	0.8	6.8	-20.9	-2.2	5.5
COc1ccccc1Nc1nc(-c2sc(N)nc2C)cs1	-0.5	37.7*	-17.1	0.9	7.9
COc1ccc(CNC(=O)C2CCC(CNS(=O)(=O)c3cccc4nsnc34)CC2)cc1 (stereo not given)	-1.7	17.0	-2.1	2.5	6.2
C/C(=N\OCc1ccc(C#N)cc1)c1ccccc1	-0.2	-5.3	-3.3	0.6	10.6
CC(C)(C)OC(=O)N1CCC(c2c(C(=O)N3CCC(c4ccccc4)C3)cnn2-c2ccc(Cl)cc2)CC1 (stereo not given)	0.4	·	·	·	-3.7
CN(C(=O)c1cccnc1)c1nnc(-c2ccccn2)s1	2.6	15.5	-6.4	-3.4	-2.9
N#CCO/N=C/C(=O)Nc1ccc(F)cc1F	-0.8	53.2*	-2.6	-3.6	5.8
O=C(CCN1CCN(c2ccccc2)CC1)c1ccc(Br)cc1	20.8	-17.8	-15.9	3.9	-27.0
Cn1c2ccccc2c2c(C(=O)N3CCN(c4ccccn4)CC3)cn(C3CCCC3)c(=O)c21	-0.7	31.1*	-22.4	-0.4	28.9
CCn1c(SCC(=O)Nc2cc3oc4ccccc4c3cc2OC)nnc1-c1cccs1	36.8*	44.8*	0.3	11.8	-15.2
